This note sets out measurements from PubChem BioAssay (EPA / NIEHS).

Molecules are shown by their SMILES. Inconclusive results are not listed. Activity calls are given as the source filed them. How the source made its calls: active means hit-call score of the fitted dose curve at least 0.9, where 1 is the maximum; inconclusive means response in the unintended direction; inactive means score below 0.9.

A short description of this assay: Tanguay_ZF_120hpf_PE_legacy: (Legacy) Oregon State University Tanguay Lab 120 Hour Post-fertilization zebrafish Assay for Pericardial Edema (AID 2283640).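 On AC50: potency for increased incidence of pericardial edema versus DMSO baseline.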 The method, then: Tanguay_ZF_120hpf_legacy is a whole embryo, multiplexed endpoint assay using zebrafish larvae exposed for 120 hours post fertilization on a 96-well plate.Tanguay_ZF_120hpf_PE_legacy is one of one assay component(s) measured or calculated from the Tanguay_ZF_120hpf_legacy assay. It is designed to make measurements of zebrafish development as detected with brightfield microscopy of developing zebrafish embryos.Data from the assay component Tanguay_ZF_120hpf_PE_legacy was analyzed into 1 assay endpoints. This assay endpoint, Tanguay_ZF_120hpf_PE_legacy, was analyzed in the positive analysis fitting direction relative to DMSO as the negative control and baseline of activity. Using a type of morphology reporter, gain-of-signal activity can be used to understand changes in developmentals as they relate to the whole embryo. To generalize the intended target to other relatable targets, this assay endpoint is annotated to the zebrafish development intended target family, where the subfamily is embryonic morphogenesis.
Zebrafish husbandry: Tropical 5D wild-type adult zebrafish were housed in at an approximate density of 1000 per 100 gallon tank at the Sinnhuber Aquatic Research Laboratory, Oregon State University, Corvallis, OR. Each tank was kept at standard laboratory conditions of 28C on a 14-h light/10-h dark photoperiod in fish water consisting of reverse osmosis water supplemented with a commercially available salt (Instant Ocean). Spawning funnels were placed into the tanks the night prior, and embryos were collected and staged. […] Ten microliters of each row of dilution plate 2 was added to 2 exposure plates. The final DMSO concentration used was 0.64% (vol/vol). Thirty-two embryos were also exposed to 5uM trimethyltin chloride (positive control). Plates were sealed to prevent evaporation and foil covered to reduce light exposure and kept in a 28C incubator. Embryos were statically exposed until 120 hpf. At 24 hpf, embryos were assessed for photomotor response using a custom photomotor response analysis tool (PRAT) and for developmental toxicity endpoints (MO24: mortality at 24 hpf, DP: developmental progression, SM: spontaneous movement, and NC: notochord distortion). At 120 hpf, locomotor activity was measured using Viewpoint Zebralab and assessed for 18 endpoints. Zebrafish acquisition and analysis program (ZAAP), a custom program designed to inventory, acquire, and manage zebrafish data, was used to collect developmental endpoints as either present or absent (i.e., binary responses were recorded). If mortality occurred for an embryo (at either 24 or 120 hpf), the non-mortality endpoints were not measured.
In the case of `CCCC(=O)OCC`, the outcome was inactive.
On the same count and under the same terms, as for `CCCCCCCCCCCCc1ccccc1`, the entry is “inactive”.
The term AC50 denotes the concentration at which the activity in the assay is half-maximal. In the case of `Cn1c(=O)cc(Oc2ccc(F)cc2F)c2cnc(NCC(C)(C)O)nc21`, the concentration at half-maximal activity (AC50) is 10.3 µM (active).
In the case of `CCn1nc(Cc2ccccc2)cc1C1CCN(C[C@H]2C[C@H](N(C)[C@@H](C(=O)O)C(C)C)C[C@@H]2c2cccc(F)c2)CC1`, the call was inactive.
Still for that read-out and setting: with `COc1ccc(/C=C/S(=O)(=O)NC(=O)c2ccc(C)cc2Cl)cc1` the entry was “inactive”.
Same read-out and setting: with `CCOC(=O)c1ccc(C2CCC(NC[C@H](O)COc3ccc(O)c(NS(C)(=O)=O)c3)CC2)cc1` (stereo not given in full) the entry was “inactive”.
For `CCOCCOCCOCCO`, the molecule was called inactive.
Same read-out and setting: as for `CCCCCCc1ccc(O)cc1O`, the entry is “inactive”; as for `CCCCC(CC)COC(=O)c1ccc(C(=O)OCC(CC)CCCC)cc1` (stereo not given), “inactive”.
The same measure, in the same setting: with `Cc1[nH]cnc1C[C@H]1CCc2c(C)c3ccccc3n2C1=O` the entry was “inactive”; with `O=C(O)c1cccc(Oc2ccccc2)c1`, “inactive”.
Same read-out and setting: with `CCCCCCCCO` the entry was “inactive”.
As to `CCC(C)(C)C(=O)O[C@H]1C[C@@H](C)C=C2C=C[C@H](C)[C@H](CC[C@@H]3C[C@@H](O)CC(=O)O3)[C@H]21`, the AC50 was 0.64 µM (active).
Turning to `COC(=O)c1ccccc1O`, the call was inactive.
On to `CC1=CC(=O)CC(C)(C)C1`, for which the result was inactive.
On the same count and under the same terms, with `O=C1OC(=O)C2C3C=CC(C3)C12` (stereo not given) the entry was “inactive”.
For the molecule `Oc1ccc2c(c1)-c1ccccc1C2`, the AC50 is 34.5 µM (active).
On to `CCOCCO`, for which the call was inactive.
Still for that read-out and setting: as for `O=c1n(CC2CO2)c(=O)n(CC2CO2)c(=O)n1CC1CO1` (stereo not given), the entry is “inactive”; as for `C=CC(=C)CCC=C(C)C`, “inactive”; as for `COCCOc1cc2cc(C(=O)NC3CCN(C(C)C)CC3)n(CC(=O)Nc3ccc(Cl)cn3)c2cn1`, “inactive”.
`C[C@](N)(Cc1ccc(O)c(O)c1)C(=O)O`: the outcome was inactive.
Still for that read-out and setting: with `CC(C)CC(C)(O)C#CC(C)(O)CC(C)C` (stereo not given) the entry was “inactive”; with `CCCCC(CC)COC(=O)CCCCCCCCC(=O)OCC(CC)CCCC` (stereo not given), “inactive”; with `Cc1ccc(N)cc1O`, “inactive”.
For `CCNc1ccccc1`, the molecule was called inactive.
The same measure, in the same setting: as for `CCc1cc(SCc2sc(-c3ccc(C(F)(F)F)cc3)nc2CN2CCN(c3ccc(OC)cc3)CC2)ccc1OCC(=O)O`, the entry is “inactive”; as for `CNS(=O)(=O)c1cc(C(=O)N2CCC(CCN3C4CCC3CC(n3c(C)nc5ccccc53)C4)(c3cccc(F)c3)CC2)c(Cl)cc1F` (stereo not given), “inactive”.
For `CC/C(=C\C(=N/O)C(N)=O)C(C)[N+](=O)[O-]` (stereo not given), the call was inactive.
Regarding `Fc1ccccc1[C@@H](F)COC1CCC(Nc2ncnc3[nH]ncc23)CC1` (stereo not given in full), the half-maximal activity concentration (AC50) is 34.9 µM (active).
For the molecule `CC(C)CCCCCCCOC(=O)CCCCC(=O)OCCCCCCCC(C)C`, the molecule was called inactive.
`CC(C)c1cccc(C(C)C)c1N1C(=O)c2ccc(O)cc2C1=O`: the outcome was inactive.
For `Nc1ccc(Nc2ccccc2)cc1`, the half-maximal activity concentration (AC50) was 40 µM (active).
Same read-out and setting: with `O=P(OC(CCl)CCl)(OC(CCl)CCl)OC(CCl)CCl` the figure was 28.2 µM (active).
With `CC(C)=CCC/C(C)=C/CO`, the molecule was classed as inactive.
Same read-out and setting: with `CCN(C(=O)c1cc(C)cc(OC[C@H](C)Nc2ccncc2)c1)C(C)C` the entry was “inactive”; with `NC(=O)NO`, “inactive”.
For `On1ccccc1=S`, the half-maximal activity concentration (AC50) is 0.0293 µM (active).
On to `CC[C@H]1OC(=O)[C@H](C)[C@@H](O[C@H]2C[C@@](C)(OC)[C@@H](O)[C@H](C)O2)[C@H](C)[C@@H](O[C@@H]2O[C@H](C)C[C@H](N(C)C)[C@H]2O)[C@](C)(O)C[C@@H](C)C(=O)[C@H](C)[C@@H](O)[C@]1(C)O`, for which the outcome was inactive.
Same read-out and setting: with `CC(=O)OCCC(C)C` the entry was “inactive”.
